Data from PubChem BioAssay AID1851 (National Center for Advancing Translational Sciences (NCATS), 2009).
Screen size: about 16,000 compounds; about 5,100 (32%) were called active. Inconclusive results (about 25%) are left out. Some of the results follow. Unmarked numbers belong to inactive results. Calls come from the whole dose curve; as a rule, active = well fitted curve in the direction sought with a large enough effect; inconclusive = small, poorly fitted or top-dose-only effect, or effect the other way; inactive = no such curve, though single readings can be large or run the other way.

What follows are compounds tested against Cytochrome P450 3A4 (Homo sapiens) (UniProt P08684) (assay: Cytochrome panel assay with activity outcomes). Details: recombinant CYP, pro-luciferin dealkylation, luminescence, p450-cyp3a4; series mostly up to 57.1 µM; activity, negative = inhibition: at the top concentration.
% is set by controls: 0 for no effect and ±100 for the full control effect.

Cytochrome P450 3A4 (Homo sapiens), sequence (P08684 whole entry, looked up): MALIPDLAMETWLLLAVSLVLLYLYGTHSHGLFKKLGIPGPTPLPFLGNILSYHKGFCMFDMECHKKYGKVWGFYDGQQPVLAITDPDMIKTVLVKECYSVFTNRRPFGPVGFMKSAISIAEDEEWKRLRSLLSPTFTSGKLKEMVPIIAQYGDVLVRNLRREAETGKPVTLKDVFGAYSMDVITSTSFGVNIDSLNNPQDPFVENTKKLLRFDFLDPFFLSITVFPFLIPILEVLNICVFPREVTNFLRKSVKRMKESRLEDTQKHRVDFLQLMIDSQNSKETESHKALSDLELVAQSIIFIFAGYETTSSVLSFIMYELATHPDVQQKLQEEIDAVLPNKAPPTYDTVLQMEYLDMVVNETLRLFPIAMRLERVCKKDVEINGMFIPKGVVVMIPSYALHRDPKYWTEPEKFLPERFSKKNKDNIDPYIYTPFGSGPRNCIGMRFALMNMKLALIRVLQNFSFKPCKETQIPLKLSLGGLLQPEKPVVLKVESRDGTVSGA

SMILES	activity, negative = inhibition	AC50
C[C@H](CO)NC(=O)[C@H](C)[C@@H]1C[C@@]1(C)[C@@H](NC(=O)OCc1ccccc1)c1ccccc1	–	5.01 µM (active)
c1ccc(C(c2ccccc2)N2CC[C@@]3(CCCNC3)C2)cc1	–	7.94 µM (active)
CN(Cc1ccco1)c1ncnc2ccc(-c3cccc(NS(C)(=O)=O)c3)cc12	–	5.01 µM (active)
O=C(NCC1CCCO1)/C(=C\c1ccco1)NC(=O)c1ccccc1 (stereo not drawn)	-22.7%	–
COc1ccc(CCNc2nc(-c3cccnc3)cs2)cc1OC	–	3.16 µM (active)
O=C1C(Cc2ccccc2)C(c2ccccc2)N1c1ccccc1 (stereo not drawn)	–	inactive
CN1CCN(c2ncc3nc(-c4cccs4)c(=O)n(CCc4ccccc4)c3n2)CC1	–	20 µM (active)
c1ccc(-c2nc3ccccc3o2)nc1	-18.2%	–
Cn1c(=O)c2[nH]c(-c3ccccc3)nc2n(C)c1=O	-14.6%	–
O=C(CN(C(=O)CSc1nc2ccccc2o1)c1cccc(F)c1)NC1CCCCC1	–	12.6 µM (active)
C[C@H](C[C@H](N)C(=O)O)C(=O)O	-6.08%	–
CCCCNS(=O)(=O)c1ccc(OC)c(Cl)c1Cl	–	11.2 µM (active)
O=C(NCCCn1ccnc1)Nc1ccc(Cl)cc1	–	0.398 µM (active)
CC(SCc1cn2cc(Cl)ccc2n1)C(=O)O (stereo not drawn)	-11.1%	–
CCN1C(=O)[C@H]2[C@H]3[C@H](O)[C@H](O)C/C(=N/O[C@@H](C)c4cn([C@H]5COC[C@H]5O)nn4)[C@@H]3CC[C@@H]2C1=O	-18.4% [at 11.4 µM]	–
COc1ccccc1/C=N/NC(=O)CC(=O)Nc1ccc(Cl)c(Cl)c1	–	7.94 µM (active)
O=C(O)c1ccc(OCc2ccccc2)c(Cl)c1	-32.8% [at 11.4 µM]	–
COc1ncc2ncc(=O)n(Cc3ccc(F)cc3)c2n1	–	10 µM (active)
Cc1nc(CN2CCCCC2)c(O)c(=O)[nH]1	-5.47% [at 11.4 µM]	–
O=C(O)CCCc1ccc2ccc3ccccc3c2c1	-10% [at 11.4 µM]	–
O=C(Oc1cccc(Br)c1)c1cccnc1	-29.3%	–
COc1ccc(CNC(=O)C2CC(c3ccc(OC)cc3)=NO2)cc1 (stereo not drawn)	2.43%	–
C[C@](N)(COP(=O)(O)O)C(=O)O	-21.4%	–
O=C(O)C(Sc1ccc(Cl)cc1)Sc1ccc(Cl)cc1	12.3% [at 11.4 µM]	–
Cc1ccc(C(=O)Nc2cc(Cl)ccc2OC(=O)c2ccc(C)cc2)cc1	-3.15% [at 2.29 µM]	–
O=[N+]([O-])c1ccc(N2CCCC2)cc1NCc1ccccc1	–	15.8 µM (active)

SMILES	activity, negative = inhibition	AC50
Cc1ccc(COc2coc(CO)cc2=O)cc1	-20.6%	–
Cc1cc(C)nc(SCCc2cccc[n+]2C)n1	-11% [at 11.4 µM]	–
CCc1cccc2c(-c3ccccc3)c3c(nc12)OCC3	-68.4%	–
Cc1c(C(=O)Nc2nccs2)sc2nc(-c3cccs3)cc(C(F)(F)F)c12	–	14.1 µM (active)
COCC(=O)N1CCC2(CC1)CN(Cc1ccccc1OC)C2	19.7%	–
CCc1ccc(NC(=O)c2cc(C(C)C)on2)cc1	-3.41%	–
CCn1c2ccccc2c2cc(NC(=O)CSc3nnc(-c4ccc(OC)c(OC)c4)n3N)ccc21	–	1 µM (active)
CCCCSc1nc(C)cc(NC(=S)Nc2ccc(OC)cc2)n1	–	7.08 µM (active)
O=c1c[n+](CCCC[n+]2cc(=O)o[nH]2)[nH]o1	-11.2% [at 11.4 µM]	–
Fc1ccc2c(c1)C1C=CCC1C(c1cc3c(cc1Br)OCO3)N2 (stereo not drawn)	-4.14% [at 2.29 µM]	–
CC(C)(C)N1C(=O)[C@H]2[C@H]3[C@H](O)[C@H](O)C/C(=N/NC(=O)OCc4ccccc4)[C@@H]3CC[C@@H]2C1=O	-15% [at 11.4 µM]	–
C[C@H]1C2=C3C(CC[C@H]4C(OCc5ccc(F)cc5C(F)(F)F)OC[C@](C)([C@@H]34)N(C(=O)OC(C)(C)C)C2)C(CO)C1CO (stereo partly drawn)	–	15.8 µM (active)
COc1ccc2c(c1)C(=NN)c1cc(OC)ccc1-2	–	20 µM (active)
C[C@]1(c2ccccc2)O[C@@H]2C[C@@H]3[C@@H]4CCC5=CC(=O)C=C[C@@]5(C)[C@]4(F)[C@H](O)C[C@]3(C)[C@@]2(C(=O)CO)O1	–	3.16 µM (active)
Nc1cc2c(nc3c4ccccc4c(N)cc3[n+]2-c2cccc3ccccc23)c2ccccc12 (tested in a mixture with another compound)	-29.5% [at 11.4 µM]	–
c1nc(NC2CCNCC2)c2cc(-c3ccoc3)ccc2n1	-15.6%	–
Cc1ccc(C)c(NC(=O)c2ncn[nH]2)c1	–	14.1 µM (active)
O=C(O)/C(=C\c1ccc(O)cc1)c1cccc2ccccc12	-2.12% [at 11.4 µM]	–
Cc1ccc(S(=O)(=O)Nc2ccccc2C=O)cc1	-24.7% [at 11.4 µM]	–
O=C(CSCc1ccccc1Cl)NN1C(=O)c2ccccc2C1=O	–	14.1 µM (active)
CC(C)NC[C@H]1CCc2cc(CO)c([N+](=O)[O-])cc2N1	-14.3% [at 25.6 µM]	–
CCOC(=O)Cc1csc(NC(=O)c2c(-c3c(Cl)cccc3Cl)noc2C)n1	-21.4% [at 2.29 µM]	–
Cn1c([N+](=O)[O-])cnc1CN1CCN(CCO)CC1	-14.7% [at 11.4 µM]	–
Cc1cccc(OC(=O)CN2C(=O)C3C4CCC(C4)C3C2=O)c1C (stereo not drawn)	–	14.1 µM (active)
Cc1ccc(NC(=O)C(=O)NCc2ccc(/C=C(/C#N)C(=O)NCc3cccnc3)o2)cc1	–	1.41 µM (active)
FC(F)(F)c1ccccc1-c1nc(Nc2ccncc2)c2ccccc2n1	–	0.631 µM (active)

SMILES	activity, negative = inhibition	AC50
O=C1CSC2(CCN(CCCN3c4ccccc4Sc4ccc(Cl)cc43)CC2)N1	-14.4% [at 11.4 µM]	–
O=C(C1CCN(S(=O)(=O)c2cccc3nsnc23)CC1)N1CCN(c2ccccc2F)CC1	-3.92%	–
COc1ccc(NCc2nnc(SCc3ccccc3)n2-c2ccc(OC)cc2)cc1	–	5.01 µM (active)
O=C(NCCCN1CCN(c2cccc(Cl)c2)CC1)C1CCC(=O)N1Cc1ccccc1Cl (stereo not drawn)	-7.41% [at 2.29 µM]	–
O=C(CSCc1cccc(Cl)c1)N/N=C/c1ccc(OCC(=O)N2CCCCC2)cc1	–	14.1 µM (active)
Cc1cc(C(=O)O)c(=O)[nH]c1C	-1.64%	–
O=C(O)CSc1sc(=S)sc1SCC(=O)O	–	11.2 µM (active)
N#C/C(=C\N1CCNC1=S)C(=O)c1ccc2ccccc2c1	-26% [at 11.4 µM]	–
CC(=O)OC[C@@H]1O[C@H](C/C=N\OC[C@@H](C)[C@H](OCc2ccccc2)C(C)C)C=C[C@@H]1OC(C)=O	-18.2% [at 11.4 µM]	–
CN(Cc1ccco1)c1cc(-c2ccc3c(c2)OCO3)ncn1	–	3.98 µM (active)
Cc1cccc(C)c1NC(=O)C(NC=O)c1ccccc1Cl (stereo not drawn)	–	10 µM (active)
COc1ccc(NC(=O)C2CC(=O)NC3=C2C(=O)CC(C)(C)C3)cc1 (stereo not drawn)	-22.9%	–
O=C(Nc1ccccc1)N1CCSc2cc(Cl)ccc21	-17.4%	–
O=C(O)c1cccnc1	-2.06% [at 25.6 µM]	–
O=C(Nc1cccc(F)c1)N1CC[C@@]2(CCCN(C(=O)c3cnccn3)C2)C1	–	12.6 µM (active)
CC1=C(C(=O)Nc2ccccc2)C(c2ccco2)NC(=S)N1 (stereo not drawn)	0.933% [at 2.29 µM]	–
CCC(C)n1nnc2c(=O)oc3ccccc3c21 (stereo not drawn)	-20%	–
CC(C)CCOc1ccc(NC(=O)C2OC3OC(C)(C)OC3C3OC(C)(C)OC23)cc1 (stereo not drawn)	-3.7% [at 2.29 µM]	–
CCNc1ncc2nc(-c3ccccc3)c(=O)n(C3CC3)c2n1	-27.1%	–
COc1ccccc1CNc1nc(-c2ccc3c(c2)OCO3)nc2ccccc12	–	1.26 µM (active)
Cc1nnc(N(C)C(=O)c2ccccn2)s1	-5.58%	–
CSc1nc(O)c(Cc2ccccc2)c(=O)[nH]1	-2.8%	–
CC(=O)N1N=C(c2cccc([N+](=O)[O-])c2)OC1c1ccc(Cl)cc1Cl (stereo not drawn)	11.9% [at 2.29 µM]	–
NC(=O)/C(=C\c1ccncc1)c1cccc2ccccc12	–	3.16 µM (active)
O=[N+]([O-])c1ccc(N2CCOCC2)nc1	-4.02% [at 2.29 µM]	–
COc1ccc(-c2cc(C(=O)NCc3cccnc3)no2)cc1OC	–	2.51 µM (active)

SMILES	activity, negative = inhibition	AC50
O=C(NC(=S)Nc1ccc(Oc2ccc(Cl)cc2)cc1)c1ccccc1	-13.5%	–
O=C(NC(=S)Nc1ccc(Br)cn1)c1cncc(Br)c1	-24.4% [at 2.29 µM]	–
Cc1ccc(S(=O)(=O)NC(=O)c2cccn2C)cc1	20.6%	–
CC(N)=NCCCC[C@H](N)C(=O)O	-19%	–
COc1ccccc1N1CCN(CCCCN2C(=O)CCC2=O)CC1	-6.98%	–
CC(C)(C)C(=O)N1CCc2cc(-c3csc(N)n3)ccc21	–	8.91 µM (active)
CC(=O)N[C@@H](c1ccccc1)[C@]1(C)C[C@H]1[C@@H](C)C(=O)Nc1ccc2ccccc2c1	–	7.94 µM (active)
CCOc1ccc(NC(=O)c2oc3ccccc3c2NC(=O)CC)cc1	–	15.8 µM (active)
Cc1ccc(C(=O)C(OC(=O)CNS(=O)(=O)c2ccccc2)c2ccccc2)cc1 (stereo not drawn)	–	14.1 µM (active)
CCC(Sc1nc(=O)cc(N)n1CCc1ccccc1)C(=O)Nc1ccccc1C#N (stereo not drawn)	–	0.1 µM (active)
COCCn1c(=O)c(-c2cc(F)cc(F)c2)nc2cnc(OC)nc21	–	15.8 µM (active)
CCC(C)(C(=O)NC1CCCC1)N(CC1CCCO1)C(=O)c1ccc2c(c1)OCO2 (stereo not drawn)	–	3.98 µM (active)
O=C(NCc1ccc(F)cc1)C(c1ccncc1)N(C(=O)c1csnn1)C1CC1 (stereo not drawn)	–	2 µM (active)
Cc1ccccc1-n1cnc2cc(NCc3cccs3)ccc21	–	5.01 µM (active)
CN(C)CCCn1c2c3ccccc3ccc2c2oc(=O)c3ccccc3c21	3.83% [at 11.4 µM]	–
COC(=O)COc1ccsc1C(=O)OC	-5.82%	–
CN(C)C(N)=NCCC[C@H](N)C(=O)O	2.12%	–
Nc1ccc(Oc2ccc3nc(-c4ccccc4)c(-c4ccc([N+](=O)[O-])cc4)nc3c2)cc1	–	3.55 µM (active)
COc1ccc(-n2nnnc2SCC(=O)Nc2ccccc2)cc1	–	14.1 µM (active)
CC[C@H](NC(C)C)[C@H](O)c1ccc(O)c2[nH]c(=O)ccc12	-10.3%	–
C=CCn1c(SCC(=O)N2CC(=O)Nc3ccccc32)nc2scc(-c3ccccc3)c2c1=O	–	2.82 µM (active)
Cc1noc(C)c1C(=O)N1CCC[C@@]2(CCN(Cc3nccs3)C2)C1	–	15.8 µM (active)
CC(NC(=O)Cn1cnc([N+](=O)[O-])n1)c1ccccc1 (stereo not drawn)	0.0886%	–
COc1ncc2nc(-c3ccc(F)cc3)c(=O)n(C)c2n1	–	20 µM (active)
Cn1cccc1C(=O)N1CCC2(CC1)CN(c1ccncc1)C2	-15.8%	–
